Test results: the supplement of paper PMC10849652
The full data set covers some 8,800 targets. This sample favours those with a hit. About 0.5% of all pairs of compound and target were hits.

compound: CN1CC[C@H](c2c(O)cc(O)c3c(=O)cc(-c4ccccc4Cl)oc23)[C@H](O)C1 [alvocidib]; test: log2 fold change, soluble protein after heating vs DMSO (PISA); higher = thermal stabilisation; K562 lysate, 10 uM; active = over 0.2 and 3.5 SD of the protein, either way, in both replicates (recomputed)
How it was run: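 Quantification was by TMTpro 16plex LC-MS/MS with equalised channel sums, applied to the supernatant after 21,000xg for 90 min. Samples were crude K562 extract at 1 mg/mL protein in PBS pH 7.4 with 1 mM MgCl2, treated with 10 μM compound for 30 min, heated for 3 min across 48°C-58°C, pooled and brought to 0.5% NP-40 at 4°C. Values are log-two fold changes in thermal stability relative to solvent controls, from duplicates.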

Chain of UniProt P51532 (P51532 whole entry, looked up): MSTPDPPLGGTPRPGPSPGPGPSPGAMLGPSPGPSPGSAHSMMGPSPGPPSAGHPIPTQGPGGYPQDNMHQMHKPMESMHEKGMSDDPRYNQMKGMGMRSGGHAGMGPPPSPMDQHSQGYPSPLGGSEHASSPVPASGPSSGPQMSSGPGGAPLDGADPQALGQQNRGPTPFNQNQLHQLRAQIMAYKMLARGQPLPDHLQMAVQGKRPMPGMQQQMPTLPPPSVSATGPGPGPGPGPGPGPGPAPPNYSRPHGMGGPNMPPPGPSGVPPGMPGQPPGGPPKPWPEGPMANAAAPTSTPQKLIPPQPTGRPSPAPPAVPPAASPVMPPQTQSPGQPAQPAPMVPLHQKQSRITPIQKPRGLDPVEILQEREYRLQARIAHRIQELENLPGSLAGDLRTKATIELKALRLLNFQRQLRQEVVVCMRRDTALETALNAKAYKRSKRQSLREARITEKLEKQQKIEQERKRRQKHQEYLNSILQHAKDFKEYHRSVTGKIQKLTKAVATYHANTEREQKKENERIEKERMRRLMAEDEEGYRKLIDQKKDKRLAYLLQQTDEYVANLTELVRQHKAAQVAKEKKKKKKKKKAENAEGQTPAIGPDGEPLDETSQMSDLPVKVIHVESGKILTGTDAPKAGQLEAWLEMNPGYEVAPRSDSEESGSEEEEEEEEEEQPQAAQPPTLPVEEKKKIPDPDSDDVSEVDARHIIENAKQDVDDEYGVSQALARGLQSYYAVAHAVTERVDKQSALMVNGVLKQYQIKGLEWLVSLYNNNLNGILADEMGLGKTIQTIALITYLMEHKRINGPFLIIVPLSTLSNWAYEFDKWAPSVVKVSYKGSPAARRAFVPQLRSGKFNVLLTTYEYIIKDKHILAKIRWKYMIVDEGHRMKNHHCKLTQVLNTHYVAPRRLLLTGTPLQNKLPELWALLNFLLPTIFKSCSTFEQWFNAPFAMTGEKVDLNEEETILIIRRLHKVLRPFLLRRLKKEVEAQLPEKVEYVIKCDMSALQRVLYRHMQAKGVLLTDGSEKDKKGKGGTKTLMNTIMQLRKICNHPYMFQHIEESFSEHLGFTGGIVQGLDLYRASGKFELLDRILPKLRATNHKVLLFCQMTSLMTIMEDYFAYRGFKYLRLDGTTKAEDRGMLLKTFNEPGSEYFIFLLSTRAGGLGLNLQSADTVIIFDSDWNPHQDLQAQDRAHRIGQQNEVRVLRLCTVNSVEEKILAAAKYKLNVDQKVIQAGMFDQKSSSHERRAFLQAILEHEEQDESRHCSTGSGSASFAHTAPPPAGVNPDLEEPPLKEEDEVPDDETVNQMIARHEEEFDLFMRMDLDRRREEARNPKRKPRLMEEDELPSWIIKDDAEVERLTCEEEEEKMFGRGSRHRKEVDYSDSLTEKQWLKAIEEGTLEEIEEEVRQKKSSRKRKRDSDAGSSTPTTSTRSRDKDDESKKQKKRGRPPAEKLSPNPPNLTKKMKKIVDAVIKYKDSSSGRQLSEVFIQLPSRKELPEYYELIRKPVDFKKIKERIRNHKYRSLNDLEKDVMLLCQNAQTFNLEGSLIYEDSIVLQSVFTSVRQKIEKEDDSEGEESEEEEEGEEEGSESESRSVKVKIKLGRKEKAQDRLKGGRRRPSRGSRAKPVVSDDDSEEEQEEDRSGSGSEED
Chain of UniProt Q13487 (Q13487 whole entry, looked up): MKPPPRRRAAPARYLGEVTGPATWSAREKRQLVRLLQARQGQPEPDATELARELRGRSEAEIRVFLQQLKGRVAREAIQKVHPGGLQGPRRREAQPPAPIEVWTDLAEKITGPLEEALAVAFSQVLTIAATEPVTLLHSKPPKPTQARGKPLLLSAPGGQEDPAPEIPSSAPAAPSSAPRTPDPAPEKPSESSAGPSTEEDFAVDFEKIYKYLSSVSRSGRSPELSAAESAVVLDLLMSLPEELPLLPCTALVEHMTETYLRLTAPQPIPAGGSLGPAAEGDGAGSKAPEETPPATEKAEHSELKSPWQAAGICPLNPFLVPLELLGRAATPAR
Chain of UniProt Q8IVJ1 (Q8IVJ1 whole entry, looked up): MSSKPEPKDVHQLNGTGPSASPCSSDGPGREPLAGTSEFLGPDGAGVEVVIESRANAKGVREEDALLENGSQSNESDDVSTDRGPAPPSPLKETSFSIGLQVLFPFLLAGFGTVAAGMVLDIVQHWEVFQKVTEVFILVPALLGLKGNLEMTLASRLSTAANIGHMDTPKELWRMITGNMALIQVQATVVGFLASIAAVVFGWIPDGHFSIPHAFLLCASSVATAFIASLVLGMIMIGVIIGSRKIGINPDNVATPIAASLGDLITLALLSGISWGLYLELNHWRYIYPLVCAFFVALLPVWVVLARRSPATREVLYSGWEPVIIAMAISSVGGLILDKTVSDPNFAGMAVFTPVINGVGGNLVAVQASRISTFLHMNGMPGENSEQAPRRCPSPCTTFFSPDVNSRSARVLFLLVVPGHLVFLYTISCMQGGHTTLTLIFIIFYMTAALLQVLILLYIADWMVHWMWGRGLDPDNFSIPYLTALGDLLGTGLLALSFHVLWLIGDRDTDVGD
Chain of UniProt Q15544 (Q15544 whole entry, looked up): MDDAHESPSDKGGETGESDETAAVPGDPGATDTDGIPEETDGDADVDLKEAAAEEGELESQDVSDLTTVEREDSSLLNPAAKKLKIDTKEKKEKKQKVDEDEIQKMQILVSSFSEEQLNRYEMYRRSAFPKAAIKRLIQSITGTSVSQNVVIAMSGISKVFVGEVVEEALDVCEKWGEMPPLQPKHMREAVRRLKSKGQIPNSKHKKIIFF
Chain of UniProt P12931 (P12931 whole entry, looked up): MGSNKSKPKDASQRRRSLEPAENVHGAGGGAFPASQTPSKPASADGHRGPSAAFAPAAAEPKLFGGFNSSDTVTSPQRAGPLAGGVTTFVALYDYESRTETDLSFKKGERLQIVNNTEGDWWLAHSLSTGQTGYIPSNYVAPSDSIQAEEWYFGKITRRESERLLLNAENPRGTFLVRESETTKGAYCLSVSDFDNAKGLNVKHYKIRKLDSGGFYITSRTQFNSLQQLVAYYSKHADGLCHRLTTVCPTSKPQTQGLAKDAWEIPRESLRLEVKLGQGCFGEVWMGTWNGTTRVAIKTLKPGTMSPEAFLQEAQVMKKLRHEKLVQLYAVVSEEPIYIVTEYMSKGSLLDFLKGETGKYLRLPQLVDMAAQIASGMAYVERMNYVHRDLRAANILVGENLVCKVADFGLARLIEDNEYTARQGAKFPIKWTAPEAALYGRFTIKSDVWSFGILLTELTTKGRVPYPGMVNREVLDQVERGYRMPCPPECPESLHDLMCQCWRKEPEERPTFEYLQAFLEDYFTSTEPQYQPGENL
Chain of UniProt Q96BD0 (Q96BD0 whole entry, looked up): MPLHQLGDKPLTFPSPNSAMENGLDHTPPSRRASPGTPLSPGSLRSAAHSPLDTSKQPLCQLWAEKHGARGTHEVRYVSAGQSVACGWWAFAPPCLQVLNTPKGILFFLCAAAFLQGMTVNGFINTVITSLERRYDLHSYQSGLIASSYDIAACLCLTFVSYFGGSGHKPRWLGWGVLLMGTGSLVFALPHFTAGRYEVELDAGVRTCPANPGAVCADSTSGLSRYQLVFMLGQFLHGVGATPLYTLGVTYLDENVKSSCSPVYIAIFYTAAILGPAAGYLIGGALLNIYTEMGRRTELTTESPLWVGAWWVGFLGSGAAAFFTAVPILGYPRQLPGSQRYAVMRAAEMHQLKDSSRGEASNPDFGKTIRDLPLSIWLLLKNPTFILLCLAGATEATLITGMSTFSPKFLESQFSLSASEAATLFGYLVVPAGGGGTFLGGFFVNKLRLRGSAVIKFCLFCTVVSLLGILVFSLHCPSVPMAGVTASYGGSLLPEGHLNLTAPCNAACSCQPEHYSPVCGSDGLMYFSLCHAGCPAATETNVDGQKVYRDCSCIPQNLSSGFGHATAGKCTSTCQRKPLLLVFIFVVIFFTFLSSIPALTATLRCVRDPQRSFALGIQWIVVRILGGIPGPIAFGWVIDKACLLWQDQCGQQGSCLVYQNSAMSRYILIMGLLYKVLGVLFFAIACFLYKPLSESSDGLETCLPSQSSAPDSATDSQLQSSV
Chain of UniProt B2RUZ4 (B2RUZ4 whole entry, looked up): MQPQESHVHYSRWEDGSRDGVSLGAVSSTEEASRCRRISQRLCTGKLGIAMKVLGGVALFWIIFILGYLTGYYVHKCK
Chain of UniProt Q9UEE5 (Q9UEE5 whole entry, looked up): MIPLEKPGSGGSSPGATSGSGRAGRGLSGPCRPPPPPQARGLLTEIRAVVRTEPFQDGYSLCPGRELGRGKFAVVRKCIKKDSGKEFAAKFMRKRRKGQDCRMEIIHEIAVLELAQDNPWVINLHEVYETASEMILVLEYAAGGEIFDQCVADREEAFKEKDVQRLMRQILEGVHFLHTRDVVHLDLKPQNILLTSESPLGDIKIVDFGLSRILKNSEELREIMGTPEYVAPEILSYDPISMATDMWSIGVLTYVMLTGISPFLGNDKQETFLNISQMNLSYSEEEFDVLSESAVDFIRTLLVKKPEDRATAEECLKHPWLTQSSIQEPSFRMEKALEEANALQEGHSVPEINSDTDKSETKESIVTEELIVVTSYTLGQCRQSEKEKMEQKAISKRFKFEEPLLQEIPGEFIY
Chain of UniProt Q15506 (Q15506 whole entry, looked up): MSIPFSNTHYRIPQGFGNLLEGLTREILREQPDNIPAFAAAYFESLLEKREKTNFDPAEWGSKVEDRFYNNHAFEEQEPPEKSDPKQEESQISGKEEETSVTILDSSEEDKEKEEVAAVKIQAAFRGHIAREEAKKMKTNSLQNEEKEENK
Chain of UniProt Q15527 (Q15527 whole entry, looked up): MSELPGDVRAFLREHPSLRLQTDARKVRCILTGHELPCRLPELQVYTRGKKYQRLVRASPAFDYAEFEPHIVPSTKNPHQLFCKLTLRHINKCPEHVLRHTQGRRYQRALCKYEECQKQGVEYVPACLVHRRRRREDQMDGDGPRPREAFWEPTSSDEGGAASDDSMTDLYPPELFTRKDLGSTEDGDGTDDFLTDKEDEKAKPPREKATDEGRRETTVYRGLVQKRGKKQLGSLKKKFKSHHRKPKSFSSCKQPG

log2 fold change, inactive:
SMARCA4 isoform 4 (UniProt P51532) 0.078
TAF1B (UniProt Q53T94) 0.175
SLCO4A1 (UniProt Q96BD0) -0.129
SMPD2 (UniProt O60906) -0.043
SLC41A1 (UniProt Q8IVJ1) -0.213
SLC22A18 (UniProt Q96BI1) -0.035
SIN3B (UniProt O75182) -0.463
SZT2 (UniProt Q5T011) -0.169
SURF2 (UniProt Q15527) -0.02
SMIM1 (UniProt B2RUZ4) -0.031
TAOK2 (UniProt Q9UL54) -0.053
SHB (UniProt Q15464) -0.139
SPA17 (UniProt Q15506) -0.208
SIX5 (UniProt Q8N196) 0.159
SNAPC2 (UniProt Q13487) -0.034
TAF11 (UniProt Q15544) -0.015
SRC isoform 2 (UniProt P12931) -0.035
STAU1 isoform 3 (UniProt O95793) -0.06
STK17A (UniProt Q9UEE5) 0.182
